Values joined by “and” are separate entries in the source; they are usually repeats but may differ in a detail not shown here. Equal entries are not always repeated. Results filed as inconclusive are left out. Active and inactive are the calls of the source. Unless noted, calls come from the whole dose curve; as a rule, active = well fitted curve in the direction sought with a large enough effect; inconclusive = small, poorly fitted or top-dose-only effect, or another doubt; inactive = no such curve, though single readings can be large; an effect the other way counts as inactive or inconclusive.
What was measured:
[1] = biological target: Cellular tumor antigen p53 (Homo sapiens) (UniProt P04637); experiment: Primary qHTS for small molecule compounds that upregulate eGFP-tagged delta133p53alpha (in N-terminal) cells. (AID 2060322); conditions: NCI-H358 eGFP-delta133p53alpha fluorescence, 24 h; activation: active compounds read high; note: nearly all actives have a fitted effect of over 75% in size; note: potency is the fitted concentration of half-maximal effect;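 for activation: series mostly up to about 56 µM; 0% = DMSO vehicle and 100% = reference activator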
Method in brief: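 NCI-H358 cells pre-induced 24 h with 10 ng/ml doxycycline to express N-terminal eGFP-delta133p53alpha, then dosed 24 h at 37C without doxycycline; fixed, Hoechst-stained, GFP intensity by laser scanning cytometry, normalized to DMSO (0%) and 57.5 uM 5-azacytidine (100%).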

[2] = biological target: Cellular tumor antigen p53 (Homo sapiens) (UniProt P04637); experiment: Primary qHTS for small molecule compounds that upregulate eGFP-tagged delta133p53alpha (in C-terminal) cells. (AID 2060324); note: potency is the fitted concentration of half-maximal effect
Method in brief: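 NCI-H358 cells pre-induced 24 h with 100 ng/ml doxycycline to express delta133p53alpha-eGFP, then dosed in doxycycline-free medium for 24 h at 37C. Fixed, Hoechst-stained; GFP intensity by laser scanning cytometry, normalized to DMSO wells.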

[3] = biological target: Aldehyde dehydrogenase, mitochondrial (Homo sapiens) (UniProt P05091); experiment: qHTS for Inhibitors of the Aldehyde Dehydrogenase Family (ALDH2) Confirmatory screens (AID 2061303; active = well fitted inhibition curve with a large enough effect; title and protocol of this record describe different tests; note: % is set by controls: 0 for no effect and ±100 for the full control effect; nearly all actives have a fitted effect of over 45% in size)
[4] = qHTS for Inhibitors of the Aldehyde Dehydrogenase Family (ALDH1A2, ALDH1A3, ALDH2, ALDH3A1) (AID 2061307); note: % is set by controls: 0 for no effect and ±100 for the full control effect; nearly all actives have a fitted effect of over 50% in size
[5] = biological target: Retinal dehydrogenase 2 (Homo sapiens) (UniProt O94788); experiment: qHTS for Inhibitors of the Aldehyde Dehydrogenase Family (ALDH1A2) Confirmation screens (AID 2061314); note: nearly all actives have a fitted effect of over 65% in size
[6] = biological target: Aldehyde dehydrogenase, mitochondrial (Homo sapiens) (UniProt P05091); experiment: qHTS for Inhibitors of the Aldehyde Dehydrogenase Family (ALDH2) Primary screen (AID 2061308);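 note: plate controls were vehicle for no effect and reference inhibitor for full effect; nearly all actives have a fitted effect of over 55% in size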
[7] = biological target: Retinaldehyde dehydrogenase 3 (Homo sapiens) (UniProt P47895); experiment: qHTS for Inhibitors of the Aldehyde Dehydrogenase Family (ALDH1A3) Confirmatory screens (AID 2061311); note: % is set by controls: 0 for no effect and ±100 for the full control effect; nearly all actives have a fitted effect of over 60% in size
[8] = biological target: Retinaldehyde dehydrogenase 3 (Homo sapiens) (UniProt P47895); experiment: qHTS for Inhibitors of the Aldehyde Dehydrogenase Family (ALDH1A3) Primary screen (AID 2061315);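 note: plate controls were DMSO vehicle for no effect and reference inhibitor for full effect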
[9] = biological target: Aldehyde dehydrogenase, mitochondrial (Homo sapiens) (UniProt P05091); experiment: qHTS for Inhibitors of the Aldehyde Dehydrogenase Family (ALDH2) Validation screens (AID 2061302; active = well fitted inhibition curve with a large enough effect; title and protocol of this record describe different tests;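 note: plate controls were DMSO vehicle for no effect and maximal DPI positive control response for full effect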)
[10] = BET inhibitor-based combinations targeting novel dependencies in MECOM-rearranged (r) AML: SET-2 cell line (AID 2202231); conditions: SET-2 AML cells viability, CellTiter-Glo luminescence, 48 h; viability: active compounds read low, concentration not given here; note: nearly all actives have a fitted effect of over 35% in size; note: potency is the fitted concentration of half-maximal effect;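 for viability: plate controls were DMSO treated cells for no effect and wells without cells for full effect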
Method in brief: (§1)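 Here, 11-point titrations of each agent were applied to 500 seeded cells and incubated 48 hr; CellTiter-Glo signal, scaled against DMSO and empty wells, was integrated as AUC, then Z-scored within the individual line.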

[11] = BET inhibitor-based combinations targeting novel dependencies in MECOM-rearranged (r) AML: MV-4-11 cell line (AID 2202233); note: nearly all actives have a fitted effect of over 45% in size; note: potency is the fitted concentration of half-maximal effect
Method in brief: (§2)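 Normalized to DMSO and empty-well controls, the luminescence data from CellTiter-Glo after 48 hr drug exposure were fitted across 11 concentrations. Reported metrics are area under the dose-response curve and its Z-transformed form.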

[12] = BET inhibitor-based combinations targeting novel dependencies in MECOM-rearranged (r) AML: AML-191 cell line (AID 2202236; note: nearly all actives have a fitted effect of over 35% in size; note: potency is the fitted concentration of half-maximal effect)
Method in brief: as §1

[13] = BET inhibitor-based combinations targeting novel dependencies in MECOM-rearranged (r) AML: AML-194 cell line (AID 2202237; note: nearly all actives have a fitted effect of over 40% in size; note: potency is the fitted concentration of half-maximal effect)
Method in brief: as §1

[14] = biological target: Aldehyde dehydrogenase 1A1 (Homo sapiens) (UniProt P00352); experiment: qHTS for Inhibitors of the Aldehyde Dehydrogenase Family (ALDH1A1) Confirmatory screens (AID 2061316); note: nearly all actives have a fitted effect of over 65% in size; note: potency is the fitted concentration of half-maximal effect
[15] = BET inhibitor-based combinations targeting novel dependencies in MECOM-rearranged (r) AML: OCI-AML3 cell line (AID 2202232); conditions: Potency: OCI-AML3 viability; note: nearly all actives have a fitted effect of over 35% in size; note: potency is the fitted concentration of half-maximal effect
Method in brief: as §1

[16] = BET inhibitor-based combinations targeting novel dependencies in MECOM-rearranged (r) AML: HNT-34 cell line (AID 2202234); note: nearly all actives have a fitted effect of over 35% in size; note: potency is the fitted concentration of half-maximal effect
Method in brief: as §2

[17] = biological target: Retinaldehyde dehydrogenase 3 (Homo sapiens) (UniProt P47895); experiment: qHTS for Inhibitors of the Aldehyde Dehydrogenase Family (ALDH1A3) Validation screen (AID 2061312); note: % is set by controls: 0 for no effect and ±100 for the full control effect; nearly all actives have a fitted effect of over 45% in size
[18] = BET inhibitor-based combinations targeting novel dependencies in MECOM-rearranged (r) AML: UCSD-AML1 cell line (AID 2202235); note: nearly all actives have a fitted effect of over 40% in size; note: potency is the fitted concentration of half-maximal effect
Method in brief: as §2

Chain of Cellular tumor antigen p53 (Homo sapiens) (P04637 whole entry, looked up): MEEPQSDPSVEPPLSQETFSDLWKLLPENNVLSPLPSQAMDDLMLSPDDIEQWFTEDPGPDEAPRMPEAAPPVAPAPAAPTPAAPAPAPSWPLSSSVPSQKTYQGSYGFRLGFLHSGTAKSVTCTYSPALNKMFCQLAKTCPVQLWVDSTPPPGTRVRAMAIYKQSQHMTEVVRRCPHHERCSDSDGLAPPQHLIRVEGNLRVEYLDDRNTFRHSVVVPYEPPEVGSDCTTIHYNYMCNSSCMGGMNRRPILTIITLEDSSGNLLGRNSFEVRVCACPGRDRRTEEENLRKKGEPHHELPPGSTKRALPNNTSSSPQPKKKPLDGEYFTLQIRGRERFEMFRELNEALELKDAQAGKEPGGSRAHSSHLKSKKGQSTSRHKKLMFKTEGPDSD

Cc1cccc(C)c1OCC(N)C(C)C (stereo unspecified)
inactive: activation [1] -8.7% | Potency [2] | Potency [3] | Potency [4] | Potency [5]

COc1ccccc1N1CCN(CCN2C(=O)CC3(CCCC3)CC2=O)CC1
inactive: activation [1] 3.57% and -22.5% | Potency [2] | Potency [3] | Potency [4] | Potency [6] | Potency [7] | Potency [5] | Potency [8]

Cn1ccc2cc3c(cc21)CCN3C(=O)Nc1cccnc1
inactive: activation [1] 20.1% and 12% and -55.1% | Potency [2] | Potency [9] | viability [10] 105% | Potency [11] | Potency [12] | Potency [13]

O=C1NC(c2cccc([N+](=O)[O-])c2)=CCN1c1ccccc1O
inactive: activation [1] 5.67% and -12.4% | Potency [2] | Potency [9] | Potency [14]

Nc1nc(N)c2nc(CNc3ccc(C(=O)NC(CCC(=O)O)C(=O)O)cc3)cnc2n1 (stereo unspecified)
inactive: activation [1] 25.1% and -8.03% | Potency [2] | Potency [9] | viability [10] 90.9% | Potency [15] | Potency [11] | Potency [16] | Potency [12] | Potency [13]

O=c1cc(N2CCOCC2)oc2c(-c3ccccc3)cccc12
inactive: activation [1] 3.72% and -10.8% | Potency [2] | Potency [9]
active: Potency [11] 13.2 µM

Nc1c2c(nc3ccccc13)CCCC2
inactive: activation [1] -15.6% and 9.21% and -7.03% | Potency [2] | Potency [9] | Potency [17] | Potency [12]

CN1C(C(=O)Nc2ccccn2)=C(O)c2ccccc2S1(=O)=O
inactive: activation [1] -0.565% and -12.3% and -20.6% | Potency [2] | Potency [9] | viability [10] 105% | Potency [11] | Potency [16] | Potency [18] | Potency [12] | Potency [13]

O=C1Nc2ccc(I)cc2/C1=C/c1cc(Br)c(O)c(Br)c1
inactive: activation [1] -56.5% | Potency [9] | viability [10] 96.6% | Potency [15] | Potency [11] | Potency [13]
active: Potency [2] 19 µM | Potency [12] 18.6 µM

C[C@H]1O[C@@H](n2cc(F)c(=O)[nH]c2=O)[C@H](O)[C@@H]1O
active: Potency [11] 13.2 µM
inactive: activation [1] 2.35% | Potency [2] | Potency [9] | Potency [17]

Clc1ccc2nsnc2c1NC1=NCCN1
inactive: activation [1] 17.5% and 19.5% | Potency [2] | Potency [9] | viability [10] 111% | Potency [15] | Potency [18] | Potency [12] | Potency [13]

Oc1ccc(C2CNCCc3c2cc(O)c(O)c3Cl)cc1 (stereo unspecified)
inactive: activation [1] -18.2% and -20.9% and -11.7% | Potency [2] | Potency [9] | viability [10] 108% | Potency [15] | Potency [11] | Potency [16] | Potency [18] | Potency [13]

C[N+](C)(C)CCOC(=O)CCC(=O)OCC[N+](C)(C)C
inactive: activation [1] -8.47% | Potency [2] | Potency [3] | Potency [4] | Potency [7] | Potency [5] | Potency [14]

O=C(c1ccc(OCCN2CCCCC2)cc1)c1c(-c2ccc(O)cc2)sc2cc(O)ccc12
active: Potency [15] 11.8 µM | Potency [11] 18.6 µM | Potency [13] 20.9 µM
inactive: activation [1] 20.9% and -56% | Potency [2] | Potency [9] | Potency [17] | Potency [18]

C[C@]12CC[C@@H]3c4ccc(O)cc4CC[C@H]3[C@@H]1CC[C@@H]2O
inactive: activation [1] 63.8% | Potency [2] | Potency [9] | Potency [17]
active: Potency [16] 20.9 µM | Potency [18] 14.8 µM | Potency [12] 16.6 µM | Potency [13] 23.5 µM

Nc1nc(N)c(N=O)c(OCC2CCCCC2)n1
active: Potency [16] 5.25 µM | Potency [18] 3.32 µM
inactive: activation [1] -20.9% | Potency [2] | Potency [9] | Potency [17]

CC#C[C@]1(O)CC[C@H]2[C@@H]3CCC4=CC(=O)CCC4=C3[C@@H](c3ccc(N(C)C)cc3)C[C@@]21C
inactive: activation [1] 7.02% | Potency [2] | Potency [9] | Potency [17]
active: Potency [13] 18.6 µM

COc1ccccc1N1CCN(CC(O)COc2cccc3ccccc23)CC1 (stereo unspecified)
inactive: activation [1] 17.1% and 24.3% and -36.9% | Potency [2] | Potency [9]
active: Potency [11] 14.8 µM | Potency [18] 5.25 µM | Potency [12] 9.34 µM

Nc1nc(OCc2ccccc2)c2[nH]cnc2n1
inactive: activation [1] 4.06% | Potency [2] | Potency [9] | Potency [17] | Potency [18] | Potency [13]

Cc1ccc(S(=O)(=O)N[C@@H](Cc2ccccc2)C(=O)CCl)cc1
inactive: Potency [9]
active: Potency [1] 24.3 µM | Potency [2] 26.9 µM | Potency [14] 0.565 µM | Potency [10] 18.6 µM | Potency [15] 16.6 µM | Potency [16] 13.2 µM | Potency [12] 20.9 µM | Potency [13] 23.5 µM
